Several values for one entry are separate records, joined by “and”; a condition that tells them apart may be missing. Identical values can stand only once. Hit rate of the full screen: of about 5,500 compounds, about 2,000 (36%) were called active. Inconclusive results (about 18%) are left out. Cut-off read from the data, not from the text of the source: active = normalized growth mostly below about 0.91 (no sharp cut-off); inconclusive = no clear call, values can overlap the other calls; inactive = mostly above about 0.92. The list shows a part of the results.
Experiment: chemical genetic growth profiling, strain panel (AID 1159580);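 note: tested at 20 µM; growth read once vehicle control cultures reached saturation at 30 °C; 1 = growth at the plate median or of vehicle wells; lower values mean less growth of the strain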
Settings: S. cerevisiae deletion strains, growth OD

Measured: normalized growth

CN(C)[C@@H]1C(=O)C(C(N)=O)=C(O)[C@@]2(O)C(=O)C3=C(O)c4c(O)cccc4[C@@](C)(O)[C@H]3[C@H](O)[C@@H]12
inactive: locus YAL013W, strain DEP1, stronger effect = lower value 1.01 | locus YAL021C, strain ccr4, stronger effect = lower value 1.02 | locus YAL026C, strain drs2, stronger effect = lower value 1.01 | locus YAL030W, strain snc1, stronger effect = lower value 1 | locus YBL061C, strain skt5, stronger effect = lower value 1.02 | locus YBR009C, strain hhf1, stronger effect = lower value 1.01 | locus YBR021W, strain FUR4, stronger effect = lower value 0.99 | locus YBR023C, strain chs3, stronger effect = lower value 1.02 | locus YBR171W, strain sec66, stronger effect = lower value 1.02 | locus YBR229C, strain ROT2, stronger effect = lower value 1 | locus YBR231C, strain swc5, stronger effect = lower value 0.991 | locus YBR279W, strain paf1, stronger effect = lower value 1.02 | locus YCL011C, strain gbp2, stronger effect = lower value 1.01 | locus YCL016C, strain dcc1, stronger effect = lower value 1.01 | locus YCL029C, strain bik1, stronger effect = lower value 0.998 | locus YCL061C, strain MRC1, stronger effect = lower value 1.01 | locus YCL069W, strain vba3, stronger effect = lower value 1.02 | locus YCR088W, strain abp1, stronger effect = lower value 1.02 | locus YDL005C, strain med2, stronger effect = lower value 1.02 | locus YDL035C, strain GPR1, stronger effect = lower value 1 | locus YDL040C, strain nat1, stronger effect = lower value 1.03 | locus YDL074C, strain BRE1, stronger effect = lower value 1.01 | locus YDL101C, strain DUN1, stronger effect = lower value 1.01 | locus YDL134C, strain PPH21, stronger effect = lower value 0.995 | locus YDL185W, strain tfp1, stronger effect = lower value 0.988 | locus YDL192W, strain arf1, stronger effect = lower value 0.998 | locus YDR001C, strain nth1, stronger effect = lower value 1.02 | locus YDR069C, strain doa4, stronger effect = lower value 1 | locus YDR101C, strain arx1, stronger effect = lower value 1.01 | locus YDR137W, strain rgp1, stronger effect = lower value 0.975 | locus YDR150W, strain NUM1, stronger effect = lower value 1.01 | locus YDR159W, strain sac3, stronger effect = lower value 1.05 | locus YDR162C, strain NBP2, stronger effect = lower value 0.992 | locus YDR195W, strain ref2 1.01 | locus YDR297W, strain sur2, stronger effect = lower value 1.02 | locus YDR318W, strain mcm21, stronger effect = lower value 0.999 | locus YDR334W, strain swr1, stronger effect = lower value 1.01 | locus YDR335W, strain msn5, stronger effect = lower value 1.02 | locus YDR388W, stronger effect = lower value 1 | locus YDR392W, strain spt3, stronger effect = lower value 1.02 | locus YDR502C, strain sam2, stronger effect = lower value 0.994 | locus YEL003W, strain gim4, stronger effect = lower value 1.01 | locus YEL037C, strain rad23, stronger effect = lower value 1.02 | locus YEL061C, strain CIN8 (second series), stronger effect = lower value 1.01 | locus YEL061C, strain CIN8, stronger effect = lower value 1 | locus YER015W, strain faa2, stronger effect = lower value 1.01 | locus YER016W, strain bim1, stronger effect = lower value 1 | locus YER110C, stronger effect = lower value 1 | locus YER111C, strain swi4, stronger effect = lower value 1.01 | locus YER155C, strain BEM2 (second series), stronger effect = lower value 0.995 | locus YER155C, strain BEM2, stronger effect = lower value 1.01 | locus YER167W, strain BCK2, stronger effect = lower value 1.01 | locus YFR010W, strain ubp6, stronger effect = lower value 1 | locus YGL078C, strain dbp3, stronger effect = lower value 0.984 | locus YGL086W, strain mad1, stronger effect = lower value 0.982 | locus YGL167C, strain pmr1, stronger effect = lower value 1.01 | locus YGL173C, strain kem1, stronger effect = lower value 1 | locus YGL227W, strain vid30, stronger effect = lower value 1.04 | locus YGL240W, strain doc1, stronger effect = lower value 1.01 | locus YGL248W, strain PDE1, stronger effect = lower value 1 | locus YGL253W, strain hxk2, stronger effect = lower value 1.02 | locus YGR078C, strain PAC10, stronger effect = lower value 1 | locus YGR135W, strain pre9, stronger effect = lower value 0.987 | locus YGR252W, strain gcn5, stronger effect = lower value 0.967 | locus YHR013C, strain ard1, stronger effect = lower value 1 | locus YHR027C, strain rpn1, stronger effect = lower value 1.02 | locus YHR030C, strain SLT2, stronger effect = lower value 1 and 0.979 | locus YHR079C, strain IRE1 (second series), stronger effect = lower value 0.992 | locus YHR079C, strain IRE1, stronger effect = lower value 0.98 | locus YHR094C, strain hxt1, stronger effect = lower value 0.999 | locus YHR129C, strain ARP1, stronger effect = lower value 1.01 | locus YHR142W, strain chs7, stronger effect = lower value 1.05 | locus YHR200W, strain rpn10, stronger effect = lower value 1 | locus YIL066C, strain RNR3, stronger effect = lower value 1 | locus YIL073C, strain SPO22, stronger effect = lower value 1.02 | locus YIL125W, strain kgd1, stronger effect = lower value 0.998 | locus YIR030C, strain dcg1, stronger effect = lower value 0.997 | locus YJL092W, strain hpr5, stronger effect = lower value 1.02 | locus YJL095W, strain BCK1 (second series), stronger effect = lower value 1.02 | locus YJL095W, strain BCK1, stronger effect = lower value 0.987 and 0.979 | locus YJL115W, strain asf1, stronger effect = lower value 1.03 | locus YJL129C, strain trk1, stronger effect = lower value 1.05 | locus YJL134W, strain LCB3, stronger effect = lower value 1.01 | locus YJL154C, strain vps35, stronger effect = lower value 1.04 | locus YJL164C, strain tpk1, stronger effect = lower value 0.997 | locus YJL166W, strain qcr8, stronger effect = lower value 1.03 | locus YJL168C, strain set2, stronger effect = lower value 0.998 | locus YJL187C, strain SWE1 (second series), stronger effect = lower value 1.01 | locus YJR043C, strain POL32, stronger effect = lower value 0.992 | locus YJR066W, strain TOR1, stronger effect = lower value 0.928
